The results in this text go back to PubChem BioAssay.

Each structure is given as a SMILES string. Values joined by “and” are separate entries in the source; they are usually repeats but may differ in a detail not shown here. Equal entries are not always repeated. For some of these results: Potency and affinity values are given separately. Active and inactive are the calls of the source. Unless noted, no stated cut-off is given here; in the data, active means parasite load remaining mostly below about 12% (no sharp cut-off); inactive means mostly above about 10%.

The nature of experiment [1]: blockers of polyQ-driven CASP3 activation – cell-based (AID 1583). The conditions noted are these: polyglutamine-induced caspase-3 activation, cell assay; stronger effect = higher value;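 tested at 10 µM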.
Experiment [2] in a line: yeast 75Q aggregation reduction – 75Q-TubU reporter (AID 1593). Particulars: Yeast 75Q polyglutamine aggregation reporter.
A short description of experiment [3]: restoration of touch response, mutant HTT neurons – whole organism, C. elegans mechanosensory neurons, N-terminal huntingtin (AID 1599). Particulars: C. elegans polyQ-huntingtin mechanosensory neurons, stronger effect = higher value.
Experiment [4] can be described thus: blockers of cytochrome c efflux from mitochondria – biochemical, purified mitochondria (AID 1603).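 Further: mouse liver mitochondria challenged with calcium chloride; signal normalized to the plate average as 100%.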 Particulars: stronger effect = lower value.
Experiment [5] in a line: polyglutamine aggregate formation blockers (AID 1604). The conditions noted are these: polyglutamine-induced protein aggregation inhibition assay; stronger effect = higher value; tested at 2.5 µM.
Experiment [6] can be described thus: glutamate transport activators, MN-1 cells, MN-1 cell line (AID 1612).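 Further: tested at 1 µM final; 0% = mean of DMSO vehicle wells on each plate; positive means more glutamate uptake than control and negative means less.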 The conditions noted are these: MN-1 motor neuron cells, stronger effect = higher value.
The nature of experiment [7]: GFP-Q80 aggregate reduction, neuronal-like cells, cell-based, NGF-treated PC12, GFPQ80 (AID 1614).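 Further: lower means fewer inclusions and 0 means no inclusions at all.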 Particulars: PC12 NGF-treated GFP-polyQ80 inclusion reduction.
Experiment [8] can be described thus: 75Q-TubH aggregate inhibition, S. cerevisiae, yeast (AID 1616). The conditions noted are these: S. cerevisiae 75Q-TubH polyglutamine aggregation suppression; stronger effect = higher value.
Experiment [9] can be described thus: P. berghei load reduction in hepatocytes – cell-based, HepG2, luciferase luminescence, HepG2 viability, primary screen (AID 624349).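 Further: 100% = mean of DMSO negative control wells on the same plate.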 The conditions noted are these: P. berghei liver stage in HepG2, luciferase luminescence, concentration not given here; parasite load remaining: stronger effect = lower value; viability: measured here: HepG2 viability without parasites.
The nature of experiment [10]: EMT-state selective cytotoxicity in co-culture – imaging, PC-3E GFP, TEM4-18 mCherry, primary screen (AID 1345086;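 active means compounds killing one labelled cell type while sparing the other, by normalised counts and ratio limits, not self-fluorescent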;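 on all read-outs here: cells exposed to compound for 72 h before imaging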;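 on red/green cell ratio (normalised): normalised mesenchymal count divided by normalised epithelial count so high means epithelial killing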). The conditions noted are these: PC-3E GFP / TEM4-18 mCherry co-culture, imaging cell counts, at 1 µM; for red/green cell ratio (normalised): actives lie on both sides, counts scaled to control wells, 1 = unselective.
A short description of experiment [11]: viability loss with induced miR-34 in A549 – imaging, A549 dox-inducible miR-34, nuclei and caspase counts, primary screen (AID 1347080;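 active means compounds whose cell count with miR-34 switched on is under 0.7 times the count with it off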). The conditions noted are these: A549 miR-34 inducible, Hoechst nuclei count, 48 h.
Where [12] appears, read: measured here: epithelial PC-3E GFP cell survival.
Where [13] appears, read: measured here: mesenchymal TEM4-18 mCherry cell survival.
[14] abbreviates: stronger effect = lower value, cell number ratio, induced over uninduced.
[15] abbreviates: measured here: relative caspase fold change +Dox/-Dox.
The mark [16] stands for this setting: measured here: total cells with miR-34 induction, stronger effect = lower value.
Setting [17] is: measured here: total cells without miR-34 induction.

Broadly, the inhibition is the relative decrease from the control value, in per cent. In general, viability refers to a read-out of living cells in per cent, often relative to untreated cells. For the compound `CO[C@H]1C[C@H](O[C@H]2[C@H](C)[C@@H](OC3O[C@H](C)C[C@H](N(C)C)[C@H]3O)[C@@H](C)C[C@]3(CO3)C(=O)[C@H](C)[C@@H](O)[C@@H](C)[C@@H](C)OC(=O)[C@@H]2C)O[C@@H](C)[C@@H]1O` (stereo not given in full), in experiment [1], the inhibition amounted to 27%. This compound had a score in [2] of 1.24. The rescue above control in experiment [3] came out at 28.2. Also, the cytochrome c release ratio in experiment [4] was 0.97. In experiment [5], the inhibition of aggregation came to 7.94%. Also, the glutamate uptake change in experiment [6] is 5.06%. Also, the inclusion score in [7] turned out to be 2. The aggregation suppression score in [8] is 1.24. The parasite load remaining in experiment [9] was 283% (inactive) and 48.5% (inactive). Moreover, in experiment [9], the viability is 76% and 96.5%. Moreover, the red/green cell ratio (normalised) in experiment [10] is 1.12 (inactive). Besides, the normalised cell number in experiment [10] (setting [12]) stood at 0.84; in [10] (setting [13]), 0.94. The results for the fold change in experiment [11] (setting [14]) and in [11] (setting [15]) were 0.824 (inactive) and 2.52, respectively. In addition, the values for the cell count in [11] (setting [16]) and in experiment [11] (setting [17]) were 10700 and 13000, respectively.

With `CC(COc1ccccc1)NC(C)[C@H](O)c1ccc(O)cc1` (stereo not given in full), in [1], the inhibition was -10.5%. The score in experiment [2] came out at 1.07. In addition, the rescue above control in experiment [3] is -0.43. Besides, the cytochrome c release ratio in [4] came to 0.93. The compound further came in with an inhibition of aggregation in experiment [5] of 67.5%. Further, the glutamate uptake change in experiment [6] amounted to 5.98%. The compound also returned an inclusion score in experiment [7] of 2. The aggregation suppression score in experiment [8] amounted to 0.981. The parasite load remaining in experiment [9] was 58.3% (inactive). Besides, the viability in [9] is 72.5% and 101%. Further, the red/green cell ratio (normalised) in [10] is 1.11 (inactive). Further, the normalised cell number in experiment [10] (setting [12]) was found to be 1.16; in experiment [10] (setting [13]), 1.29. Besides, the fold change in [11] (setting [14]) is 0.796 (inactive); in experiment [11] (setting [15]) it was 1.19. Besides, the cell count in [11] (setting [16]) was 10800; in experiment [11] (setting [17]) it was 13600.

In the case of `NC[C@@H]1O[C@H](O[C@@H]2[C@@H](CO)OC(O[C@@H]3[C@@H](O)[C@H](N)C[C@H](N)[C@H]3OC3O[C@H](CN)[C@@H](O)[C@H](O)[C@H]3N)[C@@H]2O)[C@H](N)[C@@H](O)[C@@H]1O` (stereo not given in full), the inhibition in experiment [1] was -14.5%. The same compound registered a score in experiment [2] of 0.97. The compound further gave a rescue above control in experiment [3] of 4.93. In [4], the cytochrome c release ratio was 0.82. This compound also gave an inhibition of aggregation in [5] of 43.7%. Further, the glutamate uptake change in experiment [6] was -6.09%. In experiment [7], this compound gave an inclusion score of 2. In experiment [8], this compound registered an aggregation suppression score of 1.49. Besides, the parasite load remaining in experiment [9] is 59.3% (inactive). For the same compound, the viability in experiment [9] was determined as 91.2%. In experiment [10], the red/green cell ratio (normalised) was 0.97 (inactive). The normalised cell number in experiment [10] (setting [12]) is 1.02; in experiment [10] (setting [13]), 0.98. Moreover, the fold change is 0.934 (inactive) in experiment [11] (setting [14]) and 0.542 in [11] (setting [15]). Besides, the cell count was found to be 12000 in experiment [11] (setting [16]) and 12900 in experiment [11] (setting [17]).

On to `C#C[C@]1(O)CCC2C3CCC4=CC(=O)CC[C@@H]4C3CC[C@@]21CC` (stereo not given in full), for which, in experiment [1], the inhibition is 13.1%. Also, the score in experiment [2] was determined as 1.25. This compound also came in with a rescue above control in experiment [3] of 7. For the same compound, the cytochrome c release ratio in experiment [4] worked out at 0.87. In experiment [5], this compound gave an inhibition of aggregation of 11.1%. Moreover, the glutamate uptake change in [6] was -5.94%. The same compound gave an inclusion score in [7] of 2. In experiment [8], this compound came in with an aggregation suppression score of 1.03. Further, in [9], the parasite load remaining was 86.4% (inactive) and 40.3% (inactive). In addition, the viability in [9] was 65.9% and 90.1%. Also, the red/green cell ratio (normalised) in experiment [10] is 1.08 (inactive). For the same compound, the values for the normalised cell number in experiment [10] (setting [12]) and in experiment [10] (setting [13]) were 0.78 and 0.84, respectively. The fold change is 0.867 (inactive) in experiment [11] (setting [14]) and 2.88 in experiment [11] (setting [15]). Further, the cell count amounted to 10400 in [11] (setting [16]) and 12000 in [11] (setting [17]).

As for `CCN1CCN(C(=O)NC(C(=O)N[C@@H]2C(=O)N3[C@@H]2SC(C)(C)[C@@H]3C(=O)O)c2ccccc2)C(=O)C1=O` (stereo not given in full), in experiment [1], the inhibition is -12.4%. The score in experiment [2] was 1.33. Moreover, in experiment [3], the rescue above control came to 11.4. Also, the cytochrome c release ratio in experiment [4] is 1. The same compound returned an inhibition of aggregation in experiment [5] of 57.7%. Also, the glutamate uptake change in experiment [6] came to 3.02%. Besides, the inclusion score in experiment [7] turned out to be 2. Further, the aggregation suppression score in experiment [8] was 1.27. The parasite load remaining in experiment [9] is 83.4% (inactive) and 122% (inactive). In experiment [9], the viability was 73% and 103%. Besides, the red/green cell ratio (normalised) in experiment [10] is 1.25 (inactive). In addition, the normalised cell number in experiment [10] (setting [12]) was found to be 0.93; in [10] (setting [13]), 1.17. For the same compound, the fold change in experiment [11] (setting [14]) was 0.831 (inactive); in [11] (setting [15]), 1.11. Further, the cell count in [11] (setting [16]) was found to be 10100; in [11] (setting [17]), 12200.
